Measured values taken from PubChem BioAssay (EPA / NIEHS).
Where “and” joins values, the source holds several entries; their conditions need not be identical. Equal entries are not always repeated. Some compounds were tested as several samples or in several runs, with calls that do not always agree. Calls of active or inactive are those of the source. The calls were made as follows: active = hit-call score of the fitted dose curve at least 0.9, where 1 is the maximum; inactive = score below 0.9.

read-out: Interleukin 17A (IL17A), IL17A (gene 3605); experiment: BSK_BT_xIL17A: BioMAP Diversity Plus: BT Assay for Interleukin 17A (IL17A) Biomarker Activity (AID 2284229); conditions: primary human B cells with PBMC
Protocol: BSK_BT is a cell-based, multiplexed-readout assay that uses B cell and peripheral blood mononuclear cells, a human vascular primary cell co-culture, with measurements taken at 24 hours after chemical dosing in a microplate: 96-well plate.BSK_BT_xIL17A is an assay component measured in the BSK_BT assay. It measures secreted IL-17A related to regulation of gene expression using LumineX xMAP technology.Data from the assay component BSK_BT_xIL17A was analyzed at the endpoint, BSK_BT_xIL17A, in the positive analysis fitting direction relative to DMSO as the negative control and baseline of activity. Using a type of cytokine quantitation reporter, gain or loss-of-signal activity can be used to understand protein changes. To generalize the intended target to other relatable targets, this assay endpoint is annotated to the 'cytokine' intended target family, where the subfamily is 'interleukins'.
The levels of cell surface (or secreted, indicated by the prefix "s") biomarker endpoints were measured by ELISA. Overt cytotoxicity to cells in confluent adherent cultures (all systems other than the BT system) was assessed by measuring total protein levels using sulforhodamine B (SRB) staining in parallel cultures at the time of biomarker measurements, indicated as SRB endpoints. For proliferation assays for adherent cell types, individual cell types are cultured at sub-confluence and relative cell numbers quantified by SRB staining at time points optimized for each system (48 h: 3C and CASM3C systems; 72 h: BT and HDF3CGF systems; 96 h: SAg system). SRB was performed by staining cells with 0.1% SRB after fixation with 10% TCA and reading wells at 560 nm.Viability and proliferation of PBMC (T cells) was quantified by Alamar Blue reduction for the SAg and BT systems. For PBMC viability (referred to as PBMC Cytotoxicity within the assay endpoint names), cells were plated (75,000/well in a 96-well plate) and then chemical samples added for 1 h before addition of activators, SEB and TSST-1 (20 ng/mL final concentration each). Cells were incubated for 90 h. Then, Alamar Blue (20 uL/well) (Invitrogen, Cat DAL1100) was added for 6 h, and the plates were read with a fluorescence microplate reader at 546/580 nm (excitation/emission). For PBMC proliferation, cells were plated and activated as above but incubated for only 16 h prior to addition of Alamar Blue. Plates were read after 6 h.

| Structure (SMILES) | AC50 | outcome |
| --- | --- | --- |
| O=[N+]([O-])C=Cc1ccccc1 | 5.44 µM (active) |  |
| Cc1ccc(OP(=O)(Oc2ccc(C)cc2)Oc2ccc(C)cc2)cc1 (tested in a mixture with another compound) | 14.1 µM (active) |  |
| CCCOC(=O)c1ccccc1C(=O)OCCC |  | inactive |
| O=c1c2ccccc2c(=O)c2c1cc(Cl)c1[nH]c3c([nH]c12)c(Cl)cc1c(=O)c2ccccc2c(=O)c13 |  | inactive |
| CNC(=O)Oc1cc(C)c(SC)c(C)c1 | 11.5 µM (active) |  |
| O=c1[nH]c(Cl)c(Cl)cc1Cl |  | inactive |
| O=C1C(Cl)=C(Cl)C(=O)C(Cl)=C1Cl | 20 µM (active) |  |
| C=CCN(CC=C)C(=O)C(Cl)Cl |  | inactive |
| CC(=O)/C=C/c1ccccc1 | 20 µM (active) |  |
| CC(C)COP(=O)(OCC(C)C)OCC(C)C |  | inactive |
| CC(C)(C)C(O)C(Oc1ccc(-c2ccccc2)cc1)n1cncn1 (configuration not stated) |  | inactive |
| CC1(C)[C@H](C(=O)O[C@H](C#N)c2cccc(Oc3ccccc3)c2)[C@@H]1C=C(Br)Br | 20 µM (active) | inactive |
| Oc1cc(Cl)ccc1Cl |  | inactive |
| CC(C)(C)C(=O)CCl |  | inactive |
| O=C1C=CC(=O)C=C1 | 13.6 µM (active) and 20 µM (active) |  |
| O=C(O)CCCc1ccc(N(CCCl)CCCl)cc1 | 15 µM (active) | inactive |
| CC(C)(c1cc(Cl)c(O)c(Cl)c1)c1cc(Cl)c(O)c(Cl)c1 |  | inactive |
| c1ccc(Nc2ccc3ccccc3c2)cc1 | 20 µM (active) |  |
| O=P1(NCCCl)OCCCN1CCCl (configuration not stated) |  | inactive |
| COCC(=O)N(c1c(C)cccc1C)N1CCOC1=O |  | inactive |
| Nc1ccc(-c2ccc(N)c(N)c2)cc1N |  | inactive |
| CC(C)CCCCCCCOP(=O)(Oc1ccccc1)Oc1ccccc1 | 19.5 µM (active) |  |
| COC(C)(C)CCC[C@H](C)C/C=C/C(C)=C/C(=O)OC(C)C | 13.4 µM (active) |  |
| Clc1ccc(-c2ccccc2)cc1 |  | inactive |
| CCC(C)c1cc([N+](=O)[O-])cc([N+](=O)[O-])c1OC(=O)C=C(C)C (configuration not stated) | 14.4 µM (active) |  |
| CCc1cc(C)cc(CC)c1-c1c(OC(=O)C(C)(C)C)n2n(c1=O)CCOCC2 |  | inactive |
| C=CC(=O)OCC(CC)CCCC (configuration not stated) |  | inactive |
| O=S(=O)(c1ccccc1)c1ccccc1 |  | inactive |
| CCCCCCCCCCCC#N |  | inactive |
| CC(C)CCCCCCCOC(=O)c1ccccc1C(=O)OCCCCCCCC(C)C |  | inactive |
